{
  "source": "PubChem BioAssay AID1851",
  "about": "(National Center for Advancing Translational Sciences (NCATS), 2009)",
  "note": "Out of some 16,000 compounds screened, about 5,700 (36%) were called active. Roughly 24% stayed inconclusive and do not appear here. Calls follow the shape of the dose curve; as a rule, active = well fitted curve in the direction sought with a large enough effect; inconclusive = small, poorly fitted or top-dose-only effect, or effect the other way; inactive = no such curve, though single readings can be large or run the other way. The list shows a part of the results. % is scaled to controls: 0 for no effect and ±100 for the full control effect.",
  "data": [
    {"target": "Cytochrome P450 1A2 (Homo sapiens) (UniProt P05177)", "sequence (P05177 whole entry, looked up)": "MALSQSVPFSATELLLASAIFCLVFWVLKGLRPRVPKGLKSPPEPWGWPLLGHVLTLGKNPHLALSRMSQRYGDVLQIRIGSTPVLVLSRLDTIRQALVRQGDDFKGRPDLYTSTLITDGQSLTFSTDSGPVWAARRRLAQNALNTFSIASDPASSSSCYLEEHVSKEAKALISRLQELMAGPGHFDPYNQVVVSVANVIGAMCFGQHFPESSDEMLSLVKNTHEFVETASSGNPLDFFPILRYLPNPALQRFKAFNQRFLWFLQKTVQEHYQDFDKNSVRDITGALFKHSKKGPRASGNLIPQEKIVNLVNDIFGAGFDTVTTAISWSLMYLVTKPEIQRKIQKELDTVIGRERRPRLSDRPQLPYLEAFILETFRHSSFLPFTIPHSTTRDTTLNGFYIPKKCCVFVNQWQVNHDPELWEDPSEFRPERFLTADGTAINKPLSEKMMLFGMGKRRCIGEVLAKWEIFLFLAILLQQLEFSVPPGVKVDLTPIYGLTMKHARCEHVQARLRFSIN", "test": "Cytochrome panel assay with activity outcomes", "details": "recombinant CYP, pro-luciferin dealkylation, luminescence, p450-cyp1a2; series mostly up to 57.1 µM; activity, negative = inhibition: at the top concentration", "values": [
      {"molecule": "COc1ccc(C(=O)N2CCC3(CCN(C(=O)Nc4cccc(F)c4)CC3)CC2)cc1", "activity, negative = inhibition": "-16.9% (inactive)"},
      {"molecule": "C[N@+]1(CCC(=O)c2ccccc2)CC[C@H]2CC[C@H](C2)C1", "activity, negative = inhibition": "-19% [at 11.4 µM] (inactive)"},
      {"molecule": "CSc1nc(C2CC2)cc(-c2cccs2)c1C#N", "AC50": "316 nM (active)"},
      {"molecule": "C=CC[C@H](N)C(=O)O", "activity, negative = inhibition": "-2.54% (inactive)"},
      {"molecule": "Cc1c(CCO)c(=O)n(C)n1C(=O)c1ccc(F)cc1", "activity, negative = inhibition": "12.2% (inactive)"},
      {"molecule": "Nc1ncnc(N(c2ccccc2)C2CCCCC2)c1[N+](=O)[O-]", "activity, negative = inhibition": "11.3% (inactive)"},
      {"molecule": "Oc1c(Cl)cc(CN(Cc2cc(Cl)c(O)c(Cl)c2)C2CCCCC2)cc1Cl", "activity, negative = inhibition": "11.3% [at 2.29 µM] (inactive)"},
      {"molecule": "CCOC(=O)C1=C(C)NC2=C(C(=O)C(C(=O)OCC)C(c3ccc(OC)cc3)C2)C1c1ccccn1", "note": "(centres undefined)", "activity, negative = inhibition": "-24.6% (inactive)"},
      {"molecule": "CCOC(=O)C(=CNCC(=O)O)C(=O)OCC", "activity, negative = inhibition": "12.3% (inactive)"},
      {"molecule": "CCOC(=O)c1cnc(-c2ccccc2)nc1Oc1ccc(Cl)cc1", "AC50": "200 nM (active)"},
      {"molecule": "N#Cc1cccc(-c2ccc3ncnc(NC4CCNCC4)c3c2)c1", "AC50": "15800 nM (active)"},
      {"molecule": "CC(=O)OC[C@@H]1O[C@H](C/C=N\\O[C@@H](C)CN2CCCCc3nc(C)c(C)cc32)C=C[C@@H]1OC(C)=O", "activity, negative = inhibition": "-2.17% [at 11.4 µM] (inactive)"},
      {"molecule": "COc1ccc(NC(=O)N2CC[C@@]3(CCCN(C(=O)c4csnn4)C3)C2)cc1", "activity, negative = inhibition": "-8.96% (inactive)"},
      {"molecule": "c1ccc2c(c1)CCCc1cc(NCCN3CCOCC3)nnc1-2", "AC50": "inactive"},
      {"molecule": "COc1cc(-c2nnc(-c3ccc(N4CCOCC4)cc3)o2)cc(OC)c1OC", "activity, negative = inhibition": "-18.7% (inactive)"},
      {"molecule": "CCCCNC(=O)C1CCN(Cc2ccccn2)CC1", "activity, negative = inhibition": "5.66% (inactive)"},
      {"molecule": "O=c1oc(-c2ccco2)nc2c1cnn2-c1ccccc1", "AC50": "2000 nM (active)"},
      {"molecule": "Cc1cccc(CNc2nc(-c3ccc4c(c3)OCO4)nc3ccccc23)c1", "AC50": "631 nM (active)"},
      {"molecule": "c1ccc(CNc2nc(-c3ccc4c(c3)OCO4)nc3ccccc23)cc1", "AC50": "501 nM (active)"},
      {"molecule": "Cc1cccc(NC(=S)NNC(=O)CC(C)O)c1C", "note": "(centres undefined)", "activity, negative = inhibition": "-22.8% (inactive)"},
      {"molecule": "CCOC(=O)COc1ccc(/C=C/[N+](=O)[O-])c(OCC(=O)OCC)c1", "AC50": "3160 nM (active)"},
      {"molecule": "CCn1c(CCNC(=O)c2ccccc2Cl)n[nH]c1=S", "activity, negative = inhibition": "-1.57% (inactive)"},
      {"molecule": "COc1ccc(Nc2nc(N3CCCCC3)c3ccccc3n2)cc1", "AC50": "1780 nM (active)"},
      {"molecule": "O=C(CCNS(=O)(=O)c1cccs1)N1CCc2ccccc2C1", "AC50": "15800 nM (active)"},
      {"molecule": "Cc1ccc(NC(=O)CCN2C(=O)c3ccncc3C2=O)cc1", "activity, negative = inhibition": "-35% (inactive)"},
      {"molecule": "CO/N=C(/CNC(=O)c1ccc(Cl)cc1Cl)c1ccc(Cl)cc1", "AC50": "2510 nM (active)"},
      {"molecule": "N#Cc1nc(-c2ccc(F)cc2)oc1N1CCCC1", "AC50": "178 nM (active)"},
      {"molecule": "COc1ccc(N2CC(C(=O)OCC(=O)c3cccc(OC)c3)CC2=O)cc1", "note": "(centres undefined)", "AC50": "20000 nM (active)"},
      {"molecule": "CCCCOc1ccc(CC(=O)NO)cc1", "AC50": "1580 nM (active)"},
      {"molecule": "CC(=O)OC[C@H]1O[C@@H](O/N=C(\\C)CCN2CCc3nc(-c4ccccc4)c(-c4ccccc4)cc3C2)[C@H](OC(C)=O)[C@@H](OC(C)=O)[C@H]1OC(C)=O", "activity, negative = inhibition": "-0.893% [at 11.4 µM] (inactive)"},
      {"molecule": "O=C1OCCC=C1[C@@H](O)CCc1ccccc1", "activity, negative = inhibition": "-0.0227% [at 11.4 µM] (inactive)"},
      {"molecule": "C/C(CCN1CCCc2nc(C)c(C)cc21)=N\\O[C@@H](C)CN1CCCCc2nc(C)c(C)cc21", "activity, negative = inhibition": "2.64% [at 11.4 µM] (inactive)"},
      {"molecule": "CC(C)[C@H](N)c1nnc(SCc2ccc(Cl)cc2)o1", "AC50": "794 nM (active)"},
      {"molecule": "C=CCSc1nc2ccccc2c(=O)n1Cc1ccco1", "AC50": "25.1 nM (active)"},
      {"molecule": "CCC(=O)Nc1ccccc1C(=O)OCC(=O)c1ccccc1", "AC50": "5620 nM (active)"},
      {"molecule": "C/C(CCN1CCc2nc(-c3ccccc3)c(-c3ccccc3)cc2C1)=N\\O[C@@H](C)CN1CCCc2nc(C)c(C)cc21", "activity, negative = inhibition": "-2.64% [at 11.4 µM] (inactive)"},
      {"molecule": "COc1cc(/C=N/NC(=O)c2ccncc2)ccc1OC(=O)c1ccc([N+](=O)[O-])cc1", "activity, negative = inhibition": "-4.43% (inactive)"},
      {"molecule": "Cc1cnn(CCC(=O)NNC(=S)Nc2ccc(F)cc2)c1", "activity, negative = inhibition": "5.71% (inactive)"},
      {"molecule": "Cc1ccc2c(CC(=O)OCc3cc(=O)n4c(n3)sc3ccccc34)coc2c1", "AC50": "8910 nM (active)"},
      {"molecule": "Cc1noc(C)c1-c1nc(Nc2ccc(F)cc2)c2ccccc2n1", "AC50": "251 nM (active)"},
      {"molecule": "O=C(CN1C(=O)c2ccccc2C1=O)NCC(=O)OCC(=O)c1ccc(Br)cc1", "activity, negative = inhibition": "-21.1% (inactive)"},
      {"molecule": "Cc1[nH]c(=O)c(C(=O)/C=C/c2ccccc2F)c2c1CCCC2", "AC50": "11200 nM (active)"},
      {"molecule": "CC1CC(C)CN(C(=O)CSc2nnc(CSc3ncccn3)n2C)C1", "note": "(centres undefined)", "activity, negative = inhibition": "-0.204% (inactive)"},
      {"molecule": "COc1ccc(C(=O)N2CCC3(CCN(Cc4cc(C(F)(F)F)cc(C(F)(F)F)c4)CC3)CC2)cc1", "activity, negative = inhibition": "-5.69% (inactive)"},
      {"molecule": "CC1CCCC(C)N1C(=O)c1cc(-c2ccc(Cl)c(Cl)c2)on1", "note": "(centres undefined)", "AC50": "5010 nM (active)"},
      {"molecule": "CCOc1cc(/C=N/NC(=O)COc2cccc(C)c2)ccc1OC(=O)c1cccs1", "AC50": "11200 nM (active)"},
      {"molecule": "CCOC(=O)CCN1C(=O)[C@H]2[C@H]3[C@H](O)[C@H](O)C/C(=N/OCc4ccccc4)[C@H]3CC[C@@H]2C1=O", "activity, negative = inhibition": "-13.8% [at 11.4 µM] (inactive)"},
      {"molecule": "COc1cccc(-c2ccc3ncnc(NC4CCNCC4)c3c2)c1", "AC50": "20000 nM (active)"},
      {"molecule": "CCOC(=O)N1CCN(C(=O)c2ccc(NC(C)=O)cc2)CC1", "activity, negative = inhibition": "6.91% (inactive)"},
      {"molecule": "COc1ccccc1CNc1nc(-c2ccc3c(c2)OCO3)nc2ccccc12", "AC50": "631 nM (active)"},
      {"molecule": "CC(C)Oc1ccc(N2CC(C(=O)OCC(=O)NCc3ccccc3)CC2=O)cc1", "note": "(centres undefined)", "activity, negative = inhibition": "-6.35% (inactive)"},
      {"molecule": "C=CC[C@@H]1C=C[C@H](O/N=C(\\C)CCN2CCc3nc(-c4ccccc4)c(-c4ccccc4)cc3C2)[C@H](CO)O1", "activity, negative = inhibition": "5.54% [at 11.4 µM] (inactive)"},
      {"molecule": "Cc1ccc(S(=O)(=O)N2CCN(C(=O)c3ccccc3)C2C(C)C)cc1", "note": "(centres undefined)", "activity, negative = inhibition": "-9.28% (inactive)"},
      {"molecule": "CC1CCCC(C)N1C(=O)C1CC(c2ccc(F)cc2)=NO1", "note": "(centres undefined)", "activity, negative = inhibition": "-45.5% (inactive)"},
      {"molecule": "CCn1c(=N)c(S(=O)(=O)c2ccc(F)cc2)cc2c(=O)n3ccccc3nc21", "AC50": "1580 nM (active)"},
      {"molecule": "CCNc1ncc2nc(-c3cn(C)c4ccccc34)c(=O)n(Cc3cccs3)c2n1", "AC50": "6310 nM (active)"},
      {"molecule": "O=C(Nc1ccccc1)N1CC2(CCN(C(=O)c3cc(C(F)(F)F)cc(C(F)(F)F)c3)CC2)C1", "activity, negative = inhibition": "-6.53% (inactive)"},
      {"molecule": "N#Cc1cccc(-c2nc(Nc3ccccc3)c3ccccc3n2)c1", "AC50": "1260 nM (active)"},
      {"molecule": "O=c1c(-c2nnc(SCc3ccc(Cl)c(Cl)c3)o2)cccn1Cc1ccccc1", "activity, negative = inhibition": "-26.4% (inactive)"},
      {"molecule": "COc1ccc(NC(=O)N2CCC3(CC2)CCN(S(C)(=O)=O)CC3)cc1", "activity, negative = inhibition": "3.99% (inactive)"},
      {"molecule": "O=C(/C=C\\c1ccc(O)c(O)c1)OCCc1ccccc1", "AC50": "1000 nM (active)"},
      {"molecule": "CN(C)c1ccc(-c2cncnc2NCc2cccs2)cc1", "AC50": "398 nM (active)"},
      {"molecule": "Cc1ccnn2cc3c(=O)n(C)c(=O)n(C)c3c12", "AC50": "12600 nM (active)"},
      {"molecule": "CCOC(=O)Nc1ccc(S(=O)(=O)NCc2ccccc2)cc1", "activity, negative = inhibition": "-14% (inactive)"}
    ]}
  ]
}
